From PubChem BioAssay
mHTT CaM bind: inhibitors of human mutant huntingtin-calmodulin interaction | 190,000 compounds, 3.6% hits | P42858 | inhibition, % at 15 µM | AlphaScreen His-mHTT/GST-CaM binding, luminescence
Pf apPOL block: Pf-apPOL DNA polymerase inhibition | Recombinant Pf-apPOL, molecular beacon fluorescence, 1.5 h | inhibition, % at 10 µM | 210,000 compounds, 0.25% hits
Large screens that a line does not name were inactive; ! = not active in a repeat. Compounds with a hit are over-represented: about 3.5% of the library has one in this group of screens. Cut-off read from the data, not from the text of the source: active = inhibition above about 50%; inactive = the rest.

Cc1cccc(C2=N[C@@H](CC(C)C)CO2)c1	none
O=[N+]([O-])c1cc(C=Nc2ccc(Cl)cc2)ccc1Cl	none
COc1ccccc1CN1CCC(C(=O)NCCc2ccccc2)CC1	none
COc1cccc2cc(C(=O)Nc3ccc(C)cc3C)c(=O)oc12	none
O=C(O)c1cc([N+](=O)[O-])c(N2CCN(c3cccc(C(F)(F)F)c3)CC2)c([N+](=O)[O-])c1	Pf apPOL block 84.0
Cc1ccc2ccccc2c1C[N+](C)(C)CC#Cc1ccccc1	mHTT CaM bind 77.4 (no result: Pf apPOL block)
c1ccc(Nc2nc(-c3ccc4c(c3)OCO4)cs2)nc1	none
CCOC(=O)c1cccc(NC(=O)N2CC3CCCN3c3ccccc32)c1 (stereo not drawn)	mHTT CaM bind 78
c1ccc(-c2ccccn2)nc1	none (no result: mHTT CaM bind)
O=[N+]([O-])c1ccc(-c2cn3c(n2)SCC3)cc1	none
O=C(c1ccc(C(F)(F)F)cc1)N1CCc2nc(-c3ccccc3)ncc2C1	none
CCCCCCCCNC1=C(Cl)C(=O)c2ccccc2C1=O	none (no result: mHTT CaM bind)
C[C@@H]1CC=C[C@H]2[C@H]1C(=O)N(Cc1ccccc1)[C@H]2c1ccc(-c2ccc(F)cc2)cc1F	none
COc1cc(OC)c2c(-c3ccccc3)cc(=O)oc2c1C(CC(=O)N1CCCC1)c1ccc(N(C)C)cc1 (stereo not drawn)	mHTT CaM bind 90.2
COc1ccc(CC(=O)N2CCC(CCOc3ccccc3)CC2)cc1	none
COc1ccc(C(=O)Nc2cccc(-c3nc4ccccc4o3)c2C)cc1[N+](=O)[O-]	none
O=C(Nc1c(C(=O)O)oc2ccc(Cl)cc12)c1ccc(C(F)(F)F)cc1	Pf apPOL block 85
Cc1sc(NC(=O)CS(=O)(=O)Cc2ccccc2)c(C#N)c1C	none
O=C(Nc1ccccc1)c1ccccc1	none (no result: mHTT CaM bind)
COc1ccc(C(=O)Nc2nnc(C3CC(=O)N(c4ccccc4)C3)o2)cc1 (stereo not drawn)	none
CCOC(=O)N1CCC2(CC1)N=C(c1ccc(OCC)cc1)CC(c1ccccc1O)N2 (stereo not drawn)	none
COc1ccc(Cl)cc1Nc1nc(-c2sc(N)nc2C)cs1	mHTT CaM bind 81.6
O=C1CCN(C(=O)c2ccc(S(=O)(=O)c3ccccc3)cc2)C2CCCCC12 (stereo not drawn)	none
Cc1ccc(Cl)cc1NC(=O)Cn1[nH]c2c(cnc3ccc(F)cc32)c1=O	none
CC(C(=O)Nc1cccc2c1C(=O)c1ccccc1-2)N1C(=O)C2C3C=CC(C3)C2C1=O (stereo not drawn)	mHTT CaM bind 61
O=C1c2[nH]nc(-c3ccccc3)c2C(c2ccccc2[N+](=O)[O-])N1c1ccccc1 (stereo not drawn)	mHTT CaM bind 59.0
Cc1ccc(O)c(NC(=O)c2nn3c(c2Cl)NC(c2ccccc2)CC3C(F)(F)F)c1 (stereo not drawn)	mHTT CaM bind 54
COc1cc(/C=C2\SC(=Nc3ccccc3)NC2=O)cc(OC)c1OC	none
Cc1ccc(S(=O)(=O)NCCC2CCN(C(=O)c3ccccc3)CC2)cc1C	none
Cc1onc(-c2ccccc2Cl)c1C(=O)Nc1nnc(-c2cccs2)o1	mHTT CaM bind 82
O=C1c2ccccc2C(=O)c2c(O)ccc(O)c21	none
O=C(NCC1(c2ccccc2)CCOCC1)C(=O)Nc1cc2c3c(c1)CCC(=O)N3CCC2	none
CC(=O)C1=C(C)NC(SCC(=O)c2ccc([N+](=O)[O-])cc2)=C(C#N)C1c1ccco1 (stereo not drawn)	mHTT CaM bind 69
Cc1ccc(S(=O)(=O)Nc2ccc(N(C)C)cc2)cc1	mHTT CaM bind 54.6
CC(=O)Nc1ccc(S(=O)(=O)Nc2ccc(S(=O)(=O)Nc3ccccc3)cc2)cc1	none
Cc1cc2c(N3CCC(C(=O)Nc4ccc(F)c(F)c4)CC3)nccc2s1	none
COc1ccc(C2c3sc(=O)[nH]c3SC3C4CCC(C4)C23)cc1 (stereo not drawn)	none
COc1ccc(C)cc1NC(=O)C(NS(=O)(=O)c1cccs1)C(C)C (stereo not drawn)	none
O=C(Nc1ccc2c(c1)OCCO2)N1CC2CN(S(=O)(=O)c3ccccc3)CC(C1)O2	none
COc1ccc(NC(=O)c2cc3c(n2C)CCN(Cc2cccc(C)c2)C3)c(OC)c1	mHTT CaM bind 63
O=[N+]([O-])c1ccc(/C=C/S(=O)(=O)n2ccnc2)cc1	none
Cc1ccccc1/C=C1\N=C(c2ccc(F)cc2)OC1=O	none
O=C1C=CC(=Nc2ccc(Br)cc2)C=C1	mHTT CaM bind 87.0
O=S(=O)(Nc1cccc2cccnc12)c1ccccc1	mHTT CaM bind 74
Cc1ccc(-c2ncc(C(=O)Nc3ccc(Cl)cc3)c(-c3ccncc3)n2)cc1	Pf apPOL block 65
Cc1oc(C2CCN(C(=O)c3cc(F)ccc3F)CC2)nc1C(=O)N(C)C	none
CCN1CCN(C(=O)c2ccc3c(c2)NC(=O)C(N2CCOCC2)S3)CC1 (stereo not drawn)	none
O=C(c1ccccc1)N1CCCC(c2ccnc(-c3ccccc3)n2)C1 (stereo not drawn)	none
O=C1c2ccccc2-c2onc3c(N4CCOCC4)cc(Nc4cccc(F)c4)c1c23	none
Cc1n[nH]c(C)c1Sc1ccccc1N=Cc1cc(Br)ccc1O	mHTT CaM bind 58
COc1cc(N=Cc2nc(-c3ccccc3F)oc2O)c(C(=O)O)cc1OC	none
Cc1ccc(F)cc1S(=O)(=O)N1CCCN(Cc2noc3ccccc23)CC1	none
COCCn1c(C2CCN(C(=O)c3ccc(Br)cc3)C2)nc2cccnc21 (stereo not drawn)	none
COc1ccc(CNC(=O)c2cc3cc4ccc(OC)cc4nc3o2)c(OC)c1	none
O=[N+]([O-])c1cc2c(cc1C=Nc1ccc(I)cc1)OCO2	mHTT CaM bind 64
COc1cccc(CNc2cccc3cccnc23)c1O	mHTT CaM bind 54
CCCOc1nnc(-c2ccc(OC)cc2)c2ccccc12	none
COc1ccc(NC(=O)C(=O)NCc2cccnc2)cc1Cl	none
COc1ccc(NC(=O)N2CCN(c3ccc(-n4nc(C)cc4C)nn3)CC2)cc1	none
O=C1c2ccccc2NC(c2cc3c(cc2[N+](=O)[O-])OCO3)N1c1ccccc1 (stereo not drawn)	mHTT CaM bind 90!
O=C(NCCc1ccco1)C1CCN(Cc2cc3ccccc3n2Cc2ccccc2)CC1	mHTT CaM bind 58
CCCCOc1ccc(C(=O)Nc2cc(OC)ccc2OC)cc1	none
CCC(CC)C(=O)N1CCc2c(c(C(=O)NCc3cccc(C)c3)nn2C)C1	none
OC[C@H]1O[C@@H](n2cnc3c(NC4CCCCC4)ncnc32)[C@H](O)[C@@H]1O	none (no result: mHTT CaM bind)
COc1ccc(NC2=C(C)C(=O)CC2)cc1	none
COc1ccc(C2=NC3(CCCCC3)NC(c3ccccc3O)C2)cc1 (stereo not drawn)	mHTT CaM bind 59
CCOc1ccc(S(=O)(=O)N=C2C=CC(=O)c3ccccc32)cc1	mHTT CaM bind 72.0
CC1=NN(C(=O)c2ccccc2Cl)C(O)(c2ccc(Cl)cc2)C1 (stereo not drawn)	none
COC(=O)c1cccc(C(=O)Nc2ccc(Cl)cc2C)n1	none
Cc1nc(-n2cccc2)sc1C(=O)Nc1cccc(-c2cn3ccsc3n2)c1	none
CCOCCCNC(=O)CN1C(=O)/C(=C/c2ccc(C(F)(F)F)cc2)Sc2ccccc21	none
O=C(OCc1cn([C@H]2C[C@H](c3ccccc3)N(CC3CCCCC3)C[C@@H]2O)nn1)c1ccccc1	none
O=C(CSc1ccc(-c2cccnc2)nn1)Nc1ccc2c(c1)OCO2	none
COc1ccc(N(CC(=O)N2CCOCC2)S(=O)(=O)c2ccccc2)cc1OC	none
Cc1cc2c(N3CCCC(C(=O)N4CCN(C5CCCCC5)CC4)C3)nccc2s1 (stereo not drawn)	none
CN(Cc1ccccc1)c1ncnc2c1cnn2-c1ccc(Cl)cc1	none
Cc1ccc(C(=O)N2CCC(CC(=O)NCCc3cccs3)CC2)cc1	none
Cc1ccc(C(c2ccc(C)o2)c2ccccc2Br)o1	none
